Results: PubChem BioAssay AID463173 (ICCB-Longwood Screening Facility, Harvard Medical School, 2010)
Screen size: about 52,000 compounds; about 4,300 (8.3%) were called active. No stated cut-off is given here; in the data, active means survival mostly below about 52% (no sharp cut-off); inactive means mostly above about 56%. The list comes from a sample in which actives are over-represented; it also holds similar structures and randomly drawn compounds.

These molecules were tested on DeltatarO mutant (assay: S. aureus survival, RN4220 and DeltatarO strains – OD600, teichoic acid synthesis inhibitors, primary screen (AID 463173)). Settings: S. aureus RN4220 wild type/DeltatarO growth, OD600, 18 h, hits give low values, screened at 18.75 µg/mL (by protocol).

SMILES | survival
Cc1nc2ccn(Cc3cccs3)c(=O)c2cc1C(=O)Nc1ccccc1 | 84% (inactive)
O=C1C=C(N2CCCCC2)C2(CCCCC2)O1 | 106% (inactive)
CCC(=O)N1CCc2cc(Br)cc(S(=O)(=O)N3CCC(C(=O)Nc4ccccc4CC)CC3)c21 | 84% (inactive)
COc1ccc(CCNC(=O)c2ccc3c(c2)OCO3)cc1 | 110% (inactive)
O=c1[nH]c(SCc2c(F)cccc2Cl)nc2c1CCC2 | 74% (inactive)
COc1ccc(NC(=O)Cn2c(=O)n(-c3cccc(C)c3)c(=O)c3c2c2cc(C)ccc2n3C)cc1OC | 79% (inactive)
COc1cc(CN(C(=O)c2ccc(C)cc2)C2CCS(=O)(=O)C2)cc(OC)c1OC (stereo unspecified) | 59% (inactive)
Cc1ccc(Nc2c(-c3ccc(Cl)cc3)nc3sccn23)c(C)c1 | 47% (inactive)
N#Cc1c[nH]n2c(NC3CCCCC3)c(-c3ccccc3F)nc12 | 56% (inactive)
Cc1ccc(CNC(=O)c2nc(SCc3ccccc3C)ncc2Cl)cc1 | 76% (inactive)
Cc1ccc(Nc2cc(=O)[nH]c(=O)[nH]2)cc1C | 72% (inactive)
c1ccc2c(c1)[nH]c1nc(NN=C3CCC(=NNc4nnc5c(n4)[nH]c4ccccc45)CC3)nnc12 | 93% (inactive)
CCCOc1ccc(C2c3c(-c4ccccc4O)n[nH]c3C(=O)N2Cc2ccncc2)cc1OCC (stereo unspecified) | 90% (inactive)
Cc1ccc(NC(=O)NCCOCCn2c(=O)oc3ccccc32)c(C)c1 | 70% (inactive)
CCOC(=O)c1c(C)n(C(=O)c2ccco2)c(=O)n1C(=O)c1ccco1 | 73% (inactive)
COc1ccc2cc(CNc3ccc(OC)c(OC)c3)c(=O)n(CC(=O)Nc3ccc(C)cc3)c2c1 | 74% (inactive)
COc1ccc(CCN2C(=O)c3oc4cc(C)cc(C)c4c(=O)c3C2c2ccc(F)cc2)cc1OC (stereo unspecified) | 56% (inactive)
CC1Cc2cc(S(=O)(=O)CCC(=O)Nc3ccccc3F)ccc2N1C(=O)C1CC1 (stereo unspecified) | 100% (inactive)
CCOc1ccc(-n2c(CCC(=O)O)ccc2-c2ccc(Br)cc2)cc1 | 48% (active)
CCc1ccc2oc(-c3ccc(NC(=O)c4cccc(Cl)c4Cl)cc3)nc2c1 | 63% (inactive)
Cc1ccc(C)c(NC(c2ccccc2)c2nnc(-c3ccccc3F)o2)c1 (stereo unspecified) | 4% (active)
COc1ccc(CNC(=O)CN2C(=O)CSc3ccc(S(=O)(=O)N4CCOCC4)cc32)c(OC)c1 | 91% (inactive)

SMILES | survival
Cc1cc(=O)[nH]c2nnc(SCc3ccc(C(F)(F)F)cc3)n12 | 74% (inactive)
COc1ccc(-c2noc(-c3ccc(NCc4ccccc4OC)c([N+](=O)[O-])c3)n2)cc1 | 57% (inactive)
Cc1cccc(C)c1NC(=O)Nc1csc2c1CCCC2 | 78% (inactive)
O=C(NCc1ccccc1)c1cccn1-c1nnc(N2CCCC2)s1 | 55% (inactive)
Fc1ccc(Cc2cn3cc(-c4ccc(F)cc4)nc3s2)cc1 | 61% (inactive)
CCOC(=O)c1c(-c2ccccc2)oc2ccc(OCc3ccc(C)cc3)cc12 | 30% (active)
O=C(Nc1ccccc1C(=O)OCc1cc(=O)n2c3c(sc2n1)CCCC3)c1cccc(Cl)c1 | 69% (inactive)
CCOc1ccccc1NC(=O)CN(CCc1ccccc1)S(=O)(=O)c1ccc(C)cc1 | 106% (inactive)
FC(F)(F)c1cccc(N2CCN(c3nc4ccccc4n4cnnc34)CC2)c1 | 25% (active)
CCCOC(=O)c1cccc(Nc2nc(C(=O)OCC)nc3ccccc23)c1 | 20% (active)
COc1cc(NC(=O)c2cc3ccccn3n2)cc(OC)c1OC | 69% (inactive)
Cc1cc(C)cc(NC(=O)CCn2cnc3ccccc3c2=O)c1 | 77% (inactive)
CC(C)(C)Sc1ccc(SC#N)s1 | 1% (active)
CCc1c(C)sc2c1CCN(C(=O)Nc1ccccc1C(=O)OC)C2c1ccc(F)cc1 (stereo unspecified) | 105% (inactive)
CCOC(=O)c1cccc(NS(=O)(=O)c2cc(-c3cnc(C4CC4)o3)ccc2C)c1 | 90% (inactive)
O=C(Nc1cccc(C(F)(F)F)c1)C1CCN(S(=O)(=O)c2cccs2)CC1 | 39% (active)
Cc1ccc(NC(=O)C2CCN(S(=O)(=O)c3cccs3)CC2)cc1 | 40% (active)
Cc1ccc2c(c1)N(C(=O)c1ccc(F)cc1)C(C)(C)CC2(C)c1ccccc1 (stereo unspecified) | 24% (active)
Cc1ccc(Sc2c(C)nn(C(C)(C)C)c2OC(=O)CC(C)C)cc1 | -9% (active)
CCc1ccccc1N1CC(c2nc3ccccc3n2CCOc2ccc(Cl)c(C)c2)CC1=O (stereo unspecified) | 3% (active)
Cc1ccc(NC(=O)CN(C)S(=O)(=O)c2ccc3c(c2)CCC(=O)N3)c(C)c1 | 85% (inactive)
CCN1C(=O)c2ccccc2Sc2ccc(NC(=O)Nc3ccccc3OC)cc21 | 61% (inactive)

SMILES | survival
COc1ccc(C2CC(c3c(O)n(C4CCCCC4)c(=O)[nH]c3=O)=Nc3ccccc3S2)cc1 (stereo unspecified) | 48% (inactive)
N#C/C(=C\c1ccc(F)cc1)C(=O)NCC1CCCO1 (stereo unspecified) | 68% (inactive)
Cc1ccc(C)c(NC(=O)c2ccc3c(c2)CCN3S(=O)(=O)c2ccccc2)c1 | 40% (active)
CCOC(=O)c1ccc(NS(=O)(=O)c2ccc3c(c2)OCCO3)cc1 | 74% (inactive)
Cc1cc(C)c2oc(C(=O)Nc3nc4ccc(Cl)cc4s3)cc(=O)c2c1 | 61% (inactive)
O=C(Cn1ncc2c([nH]c3ccccc32)c1=O)Nc1cc(F)ccc1F | 81% (inactive)
CCOC(=O)c1c(NC(=O)c2cc3ccccc3c(=O)o2)sc2c1CCC(C)C2 (stereo unspecified) | 129% (inactive)
O=C(COc1ccc(F)cc1)Nc1ccc2nc(SCCOc3ccccc3)sc2c1 | 87% (inactive)
Cc1ccc2nc(-c3ccc(NC(=O)COc4c(C)ccc(C)c4C)cc3)sc2c1 | 38% (active)
COc1cccc(CNC(=O)c2c(C)nn(-c3cccc(C)c3)c2-n2cccc2)c1 | 81% (inactive)
Cn1nc(C(=O)N2CCN(c3ccc(Cl)cc3)CC2)c2c1-c1ccccc1S(=O)(=O)C2 | 51% (inactive)
COc1ccc(OC)c(CCNC(=O)c2ccc3c(c2)c(C)c(C)n3Cc2ccccc2)c1 | 79% (inactive)
COCCNc1c(-c2ccc(N)cc2)nc2ccc(C)cn12 | 65% (inactive)
CCN(CC)CCNC(=O)Cn1ncc2c([nH]c3ccccc32)c1=O | 89% (inactive)
O=C(Oc1ccccc1Cl)c1cc(-c2ccc3c(c2)OCCO3)on1 | -2% (active)
CCC(=O)N1CCc2cc(Br)cc(S(=O)(=O)N3CCC(C(=O)Nc4ccc(OC)cc4)CC3)c21 | 8% (active)
CCc1ccc(NC(=O)C(CC)n2c(=O)c(-c3ccccc3NC(C)=O)nc3ccccc32)cc1 (stereo unspecified) | 65% (inactive)
CC(C)c1ccc(NC(=O)C2CCC(CNS(=O)(=O)c3ccc4c(c3)CCCC(=O)N4)CC2)cc1 (stereo unspecified) | 73% (inactive)
CCOc1ccc(-c2c(C)nn3c(C)c(C(=O)Nc4cc(C)cc(C)c4)cnc23)cc1OCC | 118% (inactive)
CCOC(=O)C1(C)C=C(Nc2cccc(C)c2)C(=O)N1c1ccccc1 (stereo unspecified) | 15% (active)
Cc1cc(Nc2ccc(Br)c(C)c2)n2nc(-c3ccco3)nc2n1 | -5% (active)
COC(=O)c1cc2sc(Cl)cc2n1CC(=O)Nc1cc(OC)cc(OC)c1 | 84% (inactive)

SMILES | survival
CCOc1ccc(CCNC(=O)c2cc3n(n2)CCCN(Cc2ccc(C)cc2)C3=O)cc1OCC | 112% (inactive)
CCCNC(=O)c1c2c(nc3ccccc13)C(=O)N(C1CCCCC1)C2 | 75% (inactive)
Cc1ccc(C)c(NC(=O)n2ncc3cc(Cl)ccc32)c1 | 82% (inactive)
CCCN(CCC)CC(O)Cn1cc(/C=C/C(=O)c2ccc(C)cc2)c2ccccc21 (stereo unspecified) | -2% (active)
CC(C)CCn1c(=O)c2sccc2n2c(CCCC(=O)NC(C)C)nnc12 | 96% (inactive)
O=C(NCc1ccc(F)cc1Cl)c1ccc(CSCc2ccccc2Cl)o1 | 54% (inactive)
COc1cc(NC(=O)Cn2cc(C(=O)c3ccc(F)cc3)c(=O)c3ccc(C)nc32)cc(OC)c1 | 74% (inactive)
Cc1ccc(C)c(NC(=O)Cn2cnc3nc4c(cc3c2=O)CCCC4)c1 | 89% (inactive)
COc1ccc(OC)c(NC(=O)c2ccccc2)c1 | 105% (inactive)
Oc1cccc(N=Cc2sc(=S)n(C3CCCCC3)c2O)c1 | 84% (inactive)
Clc1cccc(Nc2ncnc3c2nc2n3CCCCC2)c1 | 17% (active)
O=c1c2ccccc2n(Cc2cccc(Cl)c2)c(=O)n1Cc1ccccc1 | 124% (inactive)
O=C(CSc1oc(-c2ccccc2)nc1S(=O)(=O)c1ccc(Br)cc1)c1ccccc1 | 58% (inactive)
Cc1cc(C)cc(S(=O)(=O)Nc2cccc(-c3ccc(N4CCOCC4)nn3)c2)c1 | 86% (inactive)
CN(C)c1ccc(CNC(=O)CCCN2C(=O)CCn3nc(-c4cccn4C)cc32)cc1 | 73% (inactive)
Cc1ccc2[nH]c(CSc3nnc(NC(=O)COc4ccccc4)s3)cc(=O)c2c1 | 82% (inactive)
Cc1nc2c(c(C)nn2-c2ccccc2)c(C)c1CCC(=O)NCCc1ccccc1 | 58% (inactive)
COC(=O)c1ccc(OCC2c3cc(OC)c(OC)cc3CCN2C(=O)c2ccc(F)cc2)cc1 (stereo unspecified) | 76% (inactive)
CN(C)c1ccc(/C=C/C=c2\sc3nc4ccccc4n3c2=O)cc1 | 102% (inactive)
Cc1cc(C(=O)Nc2c(C)nc3ccccn3c2=O)ccc1[N+](=O)[O-] | 92% (inactive)
